Out of some 220,000 compounds screened, about 530 (0.24%) were called active. Only a selection was taken, and actives are over-represented in it overall. Potency and affinity values are given separately. Unmarked numbers belong to inactive results. Cut-off read from the data, not from the text of the source: active = inhibition above about 13%; inconclusive = no clear call, values can overlap the other calls; inactive = below that.
These compounds were tested against Bifunctional protein GlmU (Mycobacterium tuberculosis (strain ATCC 25618 / H37Rv)) (UniProt P9WMN3) (assay: inhibition of mycobacterial GlmU enzyme – biochemical, glucosamine-1-phosphate acetyltransferase (AID 1376;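 note: 0% = complete reaction with vehicle and 100% = reaction without substrate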)). Settings: M. tuberculosis GlmU acetyltransferase enzyme assay; stronger effect = higher value;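 tested at 30 µM in the primary screen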.
Sequence of Bifunctional protein GlmU (Mycobacterium tuberculosis (strain ATCC 25618 / H37Rv)) (P9WMN3 whole entry, looked up): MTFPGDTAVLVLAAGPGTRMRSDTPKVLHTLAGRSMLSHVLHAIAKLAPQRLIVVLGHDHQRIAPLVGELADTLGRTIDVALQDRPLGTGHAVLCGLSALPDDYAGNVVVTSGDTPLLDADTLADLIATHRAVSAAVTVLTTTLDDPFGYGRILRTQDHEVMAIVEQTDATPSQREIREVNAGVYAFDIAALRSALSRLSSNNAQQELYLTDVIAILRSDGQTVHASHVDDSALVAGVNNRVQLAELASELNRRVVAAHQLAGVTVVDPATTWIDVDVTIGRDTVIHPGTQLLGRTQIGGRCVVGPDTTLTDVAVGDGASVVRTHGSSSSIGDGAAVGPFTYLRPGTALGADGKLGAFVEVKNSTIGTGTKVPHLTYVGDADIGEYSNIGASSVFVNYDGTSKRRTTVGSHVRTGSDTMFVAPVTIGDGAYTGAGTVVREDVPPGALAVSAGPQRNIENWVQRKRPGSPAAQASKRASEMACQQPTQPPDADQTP

Compound	inhibition
O=C(Nc1cccc(C(F)(F)F)c1)N1CCN(C(=O)Nc2cccc(C(F)(F)F)c2)CC1	-0.83%
CC1=Nc2ccccc2/C1=C/c1c(N)n2c(S(=O)(=O)C(C)C)nsc2nc1=O	6.27%
O=C1c2ccccc2CC1(Cc1ccccc1)Cc1ccccc1	-4.43%
CCOC(=O)C1CCCN(CC(=O)Nc2c(F)c(F)c(F)c(F)c2F)C1 (stereo not drawn)	0.78%
O=C(O)c1ccc2c(c1Sc1ccccc1)C(=O)c1ccccc1C2=O	7.96%
Cc1nc2ccccc2c(=O)n1NC(=O)Cc1ccc([N+](=O)[O-])cc1	-0.18%
Cc1ccc(C=C2C(=O)c3ccccc3C2=O)o1	2.45%
CCn1c(NC(=O)c2ccc(COc3ccc(C)cc3[N+](=O)[O-])o2)nc2ccccc21	15.2% (active)
COc1ccc(CN2CCn3ncc(C(=O)Nc4cc(C)cc(C)c4)c3C2=O)cc1	-5.28%
O=C(CC1Sc2ccccc2NC1=O)Nc1cccc(C(=O)O)c1 (stereo not drawn)	-2.21%
O=C(/C=C/c1ccco1)Nc1ccc(Oc2ccc(Cl)cc2)cc1	2.3%
CC(=C\c1ccccc1)/C=C1/SC(=S)N(C(C(=O)O)C(C)C)C1=O (stereo not drawn)	5.39%
Cc1ccc(/C=C2\SC(=S)N(C(Cc3ccccc3)C(=O)O)C2=O)cc1 (stereo not drawn)	5.14%
Cc1ccc(C)c(NCc2ccccc2CO)c1	-3.27%
COc1ccc(N2C(=O)CC(N(C)CCc3ccc(OC)c(OC)c3)C2=O)cc1 (stereo not drawn)	-4.91%
Cc1cc(C)c(Nc2cc(S(=O)(=O)O)c(N)c3c2C(=O)c2ccccc2C3=O)c(C)c1	17.5% (active)
COC(=O)C1NN=C(C(=O)c2ccccc2)C1c1ccccc1 (stereo not drawn)	-3.17%
O=C(CN1CCN(Cc2ccccc2Cl)CC1)N/N=C/c1ccco1	2.34%
CC1CN=C(NCCc2ccccc2)S1 (stereo not drawn)	-5.97%
COc1ccc(CCNC(=O)c2ccc3ccccc3n2)cc1OC	1.59%
Cc1nc(NC(=O)CCCC(=O)Nc2nc(C)c(C)s2)sc1C	13.9% (active)
CCCCNC(=O)Oc1c(Br)cc2sc(=O)oc2c1Br	13.8% (active)
O=C(CCc1nc2ccccc2c(=O)[nH]1)OCc1ccc(Cl)cc1Cl	-1.63%
Cc1cc(C=O)c(C)n1-c1cccc(C(=O)O)c1	6.93%
Cc1ccc(-n2c(N)c(C(=O)N3CCOCC3)sc2=S)cc1	-2.93%
CCOC(=O)c1cnc(SCC(=O)c2ccc3c(c2)OCCO3)nc1N	-5.31%
CC1=C(C(=O)Nc2ccccn2)C(c2ccc(Cl)cc2)NC(=S)N1 (stereo not drawn)	2.47%
O=C(CSc1nnc(-c2ccco2)c(-c2ccco2)n1)c1ccccc1	0.16%
